According to PubChem BioAssay (NCI):
The panel holds about 79,000 compounds, 15% with a hit somewhere; the sample as a whole holds those more often. Activity calls are given as the source filed them. Rule as the data show it: active = growth inhibition above about 70%; inactive = the rest.

Key:
[1] = NCI Yeast Anticancer Drug Screen. Data for the rad50 strain (AID 155);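 also: 0% = growth of vehicle-only cultures of the same strain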; conditions: S. cerevisiae rad50 strain growth inhibition, stronger effect = higher value
Method in brief: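 Compounds were tested on a yeast strain with an engineered DNA damage repair alteration; the reported value is growth inhibition normalised to vehicle treatment.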

[2] = NCI Yeast Anticancer Drug Screen. Data for the mec2-1 strain (AID 157); conditions: S. cerevisiae mec2-1 strain, stronger effect = higher value
Method in brief: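 Growth inhibition is read against vehicle-treated controls after compound exposure of the mec2-1 yeast strain, which is defective in DNA damage repair or cell cycle control.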

[3] = NCI Yeast Anticancer Drug Screen. Data for the sgs1 mgt1 strain (AID 161);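 also: 0% = growth of cultures given vehicle only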; conditions: S. cerevisiae sgs1 mgt1 strain, stronger effect = higher value
Method in brief: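 Percent growth inhibition was derived by comparing compound-exposed mutant yeast with vehicle-exposed cultures. The strain carries alterations in DNA damage repair.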

[4] = NCI Yeast Anticancer Drug Screen. Data for the cln2 rad14 strain (AID 165);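 also: 0% = growth equal to vehicle treated cultures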; conditions: S. cerevisiae cln2 rad14 strain, stronger effect = higher value
Method in brief: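 Growth inhibition, relative to vehicle-treated controls, is the read-out. The test organism is a yeast strain with defined genetic alterations, cln2 rad14.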

[5] = NCI Yeast Anticancer Drug Screen. Data for the bub3 strain (AID 167); conditions: S. cerevisiae bub3 mutant strain, stronger effect = higher value
Method in brief: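 Growth of a checkpoint-deficient yeast mutant is measured after compound exposure. Values represent inhibition relative to vehicle.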

[6] = NCI Yeast Anticancer Drug Screen. Data for the mlh1 rad18 strain (AID 175); conditions: S. cerevisiae mlh1 rad18 strain growth inhibition, stronger effect = higher value
Method in brief: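 Cells of a genetically altered yeast strain, deficient in DNA damage repair, were treated with compound. Their growth was then compared with that of vehicle-treated cultures to give inhibition.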

[7] = at 5.0 µM (retest, dose inferred, filed as 0.5)
[8] = at 50.0 µM (retest, dose inferred, filed as 5.0)

Measured: growth inhibition

Cc1ccc(C)c2c3c([nH]c12)-c1ccccc1CC3
active: [1]; at 50.0 µM 98.5% | [2]; at 50.0 µM 92.8% | [3]; at 50.0 µM 83.5% | [4]; at 50.0 µM 80% | [5]; at 50.0 µM 96.7% | [6]; at 50.0 µM 94.8%
inactive: [1]; [7] 1% | [1]; [8] 3% | [2]; [7] -3% | [2]; [8] 2% | [3]; [7] -4% | [3]; [8] 10% | [4]; [7] -1% | [4]; [8] 7% | [5]; [7] 0% | [5]; [8] 4% | [6]; [7] 6% | [6]; [8] 9%

CC(C)N(CC(=O)c1ccc2cc(Cl)c3ccccc3c2c1)C(C)C
active: [1]; [8] 97% | [1]; at 50.0 µM 99% | [2]; [8] 98% | [2]; at 50.0 µM 98.6% | [3]; [7] 79% | [3]; [8] 98% | [3]; at 50.0 µM 98.8% | [4]; [8] 98% | [4]; at 50.0 µM 98.2% | [5]; [8] 97% | [5]; at 50.0 µM 98.5% | [6]; [8] 98% | [6]; at 50.0 µM 98.5%
inactive: [1]; [7] 20% | [2]; [7] 34% | [4]; [7] 8% | [5]; [7] 32% | [6]; [7] 39%

Cn1cccc1C(/C=C/c1ccccc1[N+](=O)[O-])c1cccn1C
inactive: [1]; [7] -2% | [1]; [8] 20% | [1]; at 50.0 µM 18.2% | [2]; [7] 4% | [2]; [8] 4% | [2]; at 50.0 µM 6.4% | [3]; [7] -12% | [3]; [8] 8% | [3]; at 50.0 µM 20.9% | [4]; [7] 17% | [4]; [8] 37% | [4]; at 50.0 µM 4.35% | [5]; [7] -3% | [5]; [8] 41% | [5]; at 50.0 µM 17.6% | [6]; [7] -15% | [6]; [8] 21% | [6]; at 50.0 µM 20.2%

O=S(=O)(c1cc(Cl)ccc1Cl)N1CCc2ccccc2C1
inactive: [1]; [7] 14% | [1]; [8] 3% | [1]; at 50.0 µM 16.1% | [2]; [7] -28% | [2]; [8] -13% | [2]; at 50.0 µM -25.6% | [3]; [7] -1% | [3]; [8] 12% | [3]; at 50.0 µM 25.6% | [4]; [7] -1% | [4]; [8] 15% | [4]; at 50.0 µM -11.4% | [5]; [7] 18% | [5]; [8] 12% | [5]; at 50.0 µM 5% | [6]; [7] -17% | [6]; [8] -31% | [6]; at 50.0 µM -9.85%

CCCCC(CSC#N)SC#N (configuration not stated)
active: [1]; [8] 98% | [1]; at 50.0 µM 99% | [2]; [8] 98% | [2]; at 50.0 µM 98.3% | [3]; [8] 97% | [3]; at 50.0 µM 97.2% | [4]; [8] 95% | [4]; at 50.0 µM 97.2% | [5]; [8] 97% | [5]; at 50.0 µM 98% | [6]; [8] 98% | [6]; at 50.0 µM 98.3%
inactive: [1]; [7] 14% | [2]; [7] 14% | [3]; [7] 12% | [4]; [7] 3% | [5]; [7] 16% | [6]; [7] 24%

CC(C)(C)c1ccc(C(=O)C[n+]2ccc(Cl)c3ccc(Cl)cc32)cc1
inactive: [1]; [7] 0% | [2]; [7] 1% | [3]; [7] 0% | [3]; at 50.0 µM 62.9% | [4]; [7] -2% | [4]; at 50.0 µM 53.5% | [5]; [7] 2% | [5]; at 50.0 µM -1.75% | [6]; [7] 1%
active: [1]; [8] 98% | [1]; at 50.0 µM 99% | [2]; [8] 99% | [2]; at 50.0 µM 99.3% | [3]; [8] 99% | [4]; [8] 97% | [5]; [8] 98% | [6]; [8] 99% | [6]; at 50.0 µM 99.2%

Cc1c(N)nc(C(CC(N)=O)NCC(N)C(N)=O)nc1C(=O)NC(C(=O)NC(C)C(O)C(C)C(=O)NC(C(=O)NCCc1nc(-c2nc(C(=O)NCCCNCCCc3ccccn3)cs2)cs1)C(C)O)C(OC1OC(CO)C(O)C(O)C1OC1OC(CO)C(O)C(OC(N)=O)C1O)c1cnc[nH]1 (configuration not stated)
active: [1]; [7] 98% | [1]; [8] 99% | [1]; at 50.0 µM 92.6% | [2]; [7] 97% | [2]; [8] 99% | [2]; at 50.0 µM 93.4% | [3]; [7] 98% | [3]; [8] 99% | [3]; at 50.0 µM 93.7% | [4]; [7] 90% | [4]; [8] 98% | [4]; at 50.0 µM 90.3% | [5]; [7] 97% | [5]; [8] 98% | [5]; at 50.0 µM 93.3% | [6]; [7] 98% | [6]; [8] 99% | [6]; at 50.0 µM 92%

COc1cc(NCCCCCNC(C)C)c2ncc(C)c(C)c2c1
inactive: [1]; [7] 3% | [1]; [8] 36% | [2]; [7] -4% | [2]; [8] 6% | [2]; at 50.0 µM 44.5% | [3]; [7] 3% | [3]; [8] 23% | [3]; at 50.0 µM 61.4% | [4]; [7] 7% | [4]; [8] 20% | [4]; at 50.0 µM 12.1% | [5]; [7] 3% | [5]; [8] 35% | [6]; [7] 9% | [6]; [8] 27% | [6]; at 50.0 µM 55.4%
active: [1]; at 50.0 µM 75.7% | [5]; at 50.0 µM 79%

Clc1ccc(C2=CCCc3ccccc32)cc1
inactive: [1]; [7] -3% | [1]; [8] 1% | [2]; [7] 6% | [2]; [8] -4% | [3]; [7] -14% | [3]; [8] 7% | [4]; [7] 5% | [4]; [8] -19% | [5]; [7] 6% | [5]; [8] -2% | [6]; [7] -2% | [6]; [8] 3%
active: [1]; at 50.0 µM 91.1% | [2]; at 50.0 µM 96.2% | [3]; at 50.0 µM 95.8% | [4]; at 50.0 µM 95.7% | [5]; at 50.0 µM 88.5% | [6]; at 50.0 µM 96.5%
